According to PubChem BioAssay (NCI):
Compounds without any hit were thinned out: in the full panel of roughly 79,000, 15% have a hit. Values without a mark were called inactive. Activity calls are given as the source filed them. Cut-off read from the data, not from the text of the source: active = growth inhibition above about 70%; inactive = the rest.

Legend:
[1] = NCI Yeast Anticancer Drug Screen. Data for the rad50 strain (AID 155);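 note: 0% = growth of vehicle-only cultures of the same strain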; conditions: S. cerevisiae rad50 strain growth inhibition, active compounds read high
Procedure, shortened: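 Growth of the mutant yeast was measured after compound exposure and referenced to vehicle-treated cultures.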

[2] = NCI Yeast Anticancer Drug Screen. Data for the mec2-1 strain (AID 157); conditions: S. cerevisiae mec2-1 strain, active compounds read high
Procedure, shortened: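 Vehicle-treated cultures served as reference for growth inhibition of compound-exposed mec2-1 yeast.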

[3] = NCI Yeast Anticancer Drug Screen. Data for the sgs1 mgt1 strain (AID 161);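 note: 0% = growth of cultures given vehicle only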; conditions: S. cerevisiae sgs1 mgt1 strain, active compounds read high
Procedure, shortened: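 Read-out: growth inhibition vs vehicle controls. Cells: mutant yeast strain deficient in DNA damage repair.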

[4] = NCI Yeast Anticancer Drug Screen. Data for the cln2 rad14 strain (AID 165);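 note: 0% = growth equal to vehicle treated cultures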; conditions: S. cerevisiae cln2 rad14 strain, active compounds read high
Procedure, shortened: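 Each compound was tested on cln2 rad14 yeast. Inhibition of growth was calculated against vehicle-exposed controls.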

[5] = NCI Yeast Anticancer Drug Screen. Data for the bub3 strain (AID 167); conditions: S. cerevisiae bub3 mutant strain, active compounds read high
Procedure, shortened: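 Whole-cell yeast assay. The mutant strain was incubated with compounds, and growth inhibition was determined by comparison with vehicle-treated cells.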

[6] = NCI Yeast Anticancer Drug Screen. Data for the mlh1 rad18 strain (AID 175); conditions: S. cerevisiae mlh1 rad18 strain growth inhibition, active compounds read high
Procedure, shortened: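 Vehicle-treated cultures served as the reference for growth inhibition in a yeast strain carrying DNA damage repair alterations exposed to each compound.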

[7] = at 5.0 µM (retest, dose inferred, filed as 0.5)
[8] = at 50.0 µM (retest, dose inferred, filed as 5.0)

Row | SMILES | growth inhibition [1, 7] | growth inhibition [1, 8] | growth inhibition ([1]; at 50.0 µM) | growth inhibition [2, 7] [%] | growth inhibition [2, 8] | growth inhibition ([2]; at 50.0 µM) | growth inhibition [3, 7] [%] | growth inhibition [3, 8] | growth inhibition ([3]; at 50.0 µM) | growth inhibition [4, 7] [%] | growth inhibition [4, 8] | growth inhibition ([4]; at 50.0 µM) | growth inhibition [5, 7] [%] | growth inhibition [5, 8] | growth inhibition ([5]; at 50.0 µM) | growth inhibition [6, 7] [%] | growth inhibition [6, 8] | growth inhibition ([6]; at 50.0 µM)
1 | COc1ccccc1C1c2cc3c(cc2OC(C)(O)C1C)OCO3 (configuration not stated) | -5% | 60% | 85% (active) | -4 | 49% | 58.4% | 1 | 61% | 86.3% (active) | -3 | 53% | 74.2% (active) | 0 | 49% | 66.8% | 0 | 75% (active) | 85.5% (active)
2 | COc1cc([C@@H]2c3cc4c(cc3[C@@H](OC3OC5CO[C@@H](c6cccs6)OC5C(O)C3O)[C@H]3COC(=O)[C@H]23)OCO4)cc(OC)c1O (some centres not stated) | 74% (active) | 96% (active) | 86.6% (active) | 5 | 92% (active) | 74.8% (active) | 6 | 77% (active) | 63.7% | -3 | 79% (active) | 47.6% | -2 | 74% (active) | 49.8% | 5 | 86% (active) | 64.7%
3 | Nc1ccc2c(c1)CCc1ccccc1-2 | 1% | 40% | 83.3% (active) | -27 | 10% | 43.6% | 2 | 52% | 89.8% (active) | -5 | 8% | 50.4% | -7 | 65% | 81.5% (active) | 2 | 45% | 86.5% (active)
4 | CCN(CC)CCCNc1nc(NCCCN(CC)CC)c2nc(-c3ccccc3)c(-c3ccccc3)nc2n1 | -3% | 93% (active) | 66.5% | 2 | 93% (active) | 61.4% | -2 | 94% (active) | 63.8% | 0 | 47% | 77.4% (active) | -4 | 92% (active) | 56.1% | -6 | 94% (active) | 98.5% (active)
5 | Cc1cc(N/N=C/c2ccc([N+](=O)[O-])o2)c2cc3c(cc2n1)OCO3 | 23% | 99% (active) | 96.7% (active) | 16 | 100% (active) | 92.3% (active) | 33 | 99% (active) | 97.5% (active) | 4 | 99% (active) | 92.7% (active) | 8 | 99% (active) | 90.5% (active) | 23 | 99% (active) | 95.3% (active)
6 | O=C1Nc2ccccc2C(=O)C1(Cc1ccccc1)C(=O)c1ccccc1 (configuration not stated) | 14% | 26% | 97% (active) | -1 | -9% | 97.2% (active) | 11 | 25% | 97.5% (active) | -1 | 10% | 97.5% (active) | 11 | 12% | 97.5% (active) | 4 | 33% | 97.4% (active)
7 | O=C(O)c1cc(Br)ccc1OCc1ccc(Cl)cc1 | -1% | 28% | 43.9% | -1 | 19% | 51.2% | -7 | 5% | 58% | -13 | 27% | 79.4% (active) | -8 | 9% | -2.25% | -8 | 12% | 52.9%
8 | C/C=C\c1cc2c(cc1CC#N)OCO2 | 8% | 42% | -21.3% | 5 | 14% | 20.1% | 13 | 51% | 42.5% | 12 | 78% (active) | 5.6% | 1 | -2% | 8.25% | 17 | 39% | 25.6%
9 | CN(C)N=Nc1ccc(-c2ccccc2)cc1 | 24% | 95% (active) | 87.8% (active) | 42 | 92% (active) | 78.3% (active) | 6 | 60% | 81.8% (active) | 30 | 85% (active) | 74.2% (active) | 37 | 64% | 86.5% (active) | 38 | 89% (active) | 84.5% (active)
10 | O=C1C=CC(=O)C2C3C=CC(CC3)C12 (configuration not stated) | 8% | 29% | 47.1% | 20 | 36% | 43.6% | 10 | 36% | 70.1% (active) | 14 | 43% | 78.2% (active) | 0 | 23% | 92.5% (active) | 11 | 39% | 84.6% (active)
11 | CC(C)C1/C(=N/O)CC(c2ccccc2)N(N=O)C1c1ccccc1 (configuration not stated) | 10% | 97% (active) | 82.3% (active) | -13 | 98% (active) | 93% (active) | 3 | 98% (active) | 90.7% (active) | 15 | 96% (active) | 87.7% (active) | 4 | 98% (active) | 88% (active) | -6 | 98% (active) | 90.3% (active)
12 | Oc1cc(O)cc(O)c1 | 10% | 76% (active) | 15.7% | -2 | 18% | -4.05% | 0 | 19% | 12.3% | 5 | 17% | 7.85% | -4 | 6% | 69% | -5 | 16% | 23.3%
13 | CCOc1c(N=Nc2ccc(Cl)cc2)c(-c2ccccc2)nn1C(N)=S | 3% | 90% (active) | 93.4% (active) | -11 | 89% (active) | 94.7% (active) | 18 | 92% (active) | 93.9% (active) | -13 | 87% (active) | 93.3% (active) | 1 | 92% (active) | 92.4% (active) | 0 | 90% (active) | 93.1% (active)
14 | CCOC(=O)NC(=S)Nc1ccsc1 | 0% | -7% | 15.6% | -4 | -1% | 11.4% | 1 | 0% | 11% | 0 | -13% | 56.8% | -3 | 3% | 24.8% | -7 | 0% | 29.9%
15 | COc1cc(/C=C/c2cc[n+](C)cc2)ccc1O | -11% | -14% | 26.1% | 12 | 7% | 31.7% | -18 | -17% | 12.4% | -2 | 16% | 79.5% (active) | 0 | 11% | 0.85% | -8 | -10% | -8.35%
16 | O=[N+]([O-])c1ccc2c(c1)[nH]c1ccccc12 | -138% | 36% | 93.2% (active) | -45 | -32% | 40.1% | -65 | -11% | 73.8% (active) | -57 | -63% | 68.6% | -66 | -40% | 69.2% | -139 | -10% | 89% (active)
17 | CN1C(=O)c2ccccc2C1(c1ccccc1)c1ccccc1 | 0% | 90% (active) | 30.1% | 2 | 96% (active) | 14.8% | 4 | 98% (active) | 20.9% | 13 | 37% | 43.1% | 5 | 62% | 45.1% | 15 | 95% (active) | 56.9%
18 | C=C1CC[C@@H](Br)C(C)(C)[C@]12CCC(C)(O)C(Cl)C2 (some centres not stated) | -3% | 34% | 91.7% (active) | 16 | 30% | 93.5% (active) | 10 | 44% | 92.2% (active) | 31 | 44% | 90.9% (active) | 6 | 72% (active) | 92% (active) | -25 | 41% | 91% (active)
19 | CC(C)c1cccc2sc(NC(=O)C(=O)C(C#N)c3cccc4ccccc34)nc12 (configuration not stated) | 0% | 14% | 19.2% | 3 | 15% | -9.55% | 2 | 10% | 0.25% | 3 | 8% | 13.2% | 3 | 5% | 5.05% | 3 | 9% | 12.2%
